# According to PubChem BioAssay (Tox21):
# Records with an inconclusive call do not appear. Where a call stands in place of a potency, no number is given. Activity calls are given as the source filed them. Unless noted, the call rests on the fitted dose curve.
# Experiments:
# [1] = Nuclear factor erythroid 2-related factor 2/antioxidant responsive element (Nrf2/ARE) small molecule agonists: luciferase reporter gene qHTS assay in human keratinocytes (AID 1919969); further: nearly all actives have a fitted effect of over 35% in size; further: potency means the concentration at half of the fitted maximal effect
# [2] = molecular target: Gonadotropin-releasing hormone receptor (Homo sapiens) (UniProt P30968); assay: Human gonadotropin-releasing hormone receptor (GnRHR) small molecule agonists, calcium flux assay in GnRHR-HEK293 cells (AID 1920063); further: nearly all actives have a fitted effect of over 35% in size
# Outline: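 Calcium flux, agonist mode, human GnRHR stably integrated in HEK293; dye 1 h at 37 C before compound; Ex/Em=480/540 kinetic read, 3 min; 15 concentrations, triplicate.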
# [3] = molecular target: KiSS-1 receptor (Homo sapiens) (UniProt Q969F8); assay: Human kisspeptin (KISS1R) small molecule agonists, calcium flux assay in KISS1R-HEK293 cells (AID 1920064; active means well fitted activation curve with a large enough effect in the repeat runs)
# Outline: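 Triplicate 15-concentration series were applied to dye-loaded human KISS1R HEK293 cells, and agonist-evoked calcium fluorescence was captured for 3 min.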
# [4] = G protein-coupled receptor (GPCR) small molecule agonists, calcium flux assay: HEK293 wild type cell line counter screen (AID 1920065)
# Outline: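 Non-specific calcium responders were flagged by adding DMSO-dissolved compounds to dye-loaded cells and reading 480/540 nm fluorescence each second for 3 min; ATP served as positive control.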
# [5] = p53 small molecule agonists, cell-based qHTS assay with human liver microsomes (AID 1963577)
# Outline: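 p53RE-bla cells, 4,000/well, compound added after 5 h, with human liver microsomes 0.5 mg/mL and NADPH 0.5 mg/mL final; 16 h at 37 C, then LiveBLAzer 2 h RT, fluorescence.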
# [6] = p53 small molecule agonists, cell-based qHTS assay with rat liver microsomes (AID 1963578)
# Outline: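 p53RE-bla cells, 4,000/well, pre-incubated 5 h, then given compounds plus rat liver microsomes (0.5 mg/mL final) and NADPH (0.5 mg/mL final). Incubation 16 h at 37 C; beta-lactamase reporter read by LiveBLAzer fluorescence after 2 h at room temperature.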
# [7] = p53 small molecule agonists, cell-based qHTS assay with human liver microsomes: qHTS cell viability counter screen (AID 1963579); further: nearly all actives have a fitted effect of over 45% in size
# Outline: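 p53RE-bla cells, 4,000/well, dosed 5 hours after plating, with human liver microsomes (0.5 mg/mL final) plus NADPH (0.5 mg/mL final), 16 hours at 37 C. Viability read as CellTiter-Glo luminescence after 30 min at room temperature.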
# [8] = p53 small molecule agonists, cell-based qHTS assay with rat liver microsomes: qHTS cell viability counter screen (AID 1963580); further: nearly all actives have a fitted effect of over 45% in size
# Outline: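 Cytotoxicity counter screen: intracellular ATP measured by CellTiter-Glo luminescence in the same wells as the beta-lactamase reporter read, on HCT-116 p53RE-bla cells exposed 16 h at 37 C to compounds with rat liver microsomes and NADPH, each 0.5 mg/mL final.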
# [9] = p53 small molecule agonists, cell-based qHTS assay: qHTS cell viability counter screen (AID 1963581); further: nearly all actives have a fitted effect of over 45% in size
# Outline: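 Multiplexed with the reporter read, a CellTiter-Glo step (30 min, room temperature) gauges ATP-based viability of HCT-116 p53RE-bla cells after 16 h compound incubation at 37 C.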
# [10] = p53 small molecule agonists, cell-based qHTS assay (AID 1963582; active means well fitted activation curve with a large enough effect in the signal ratio in the repeat runs, not every such curve was filed as active; the % refers to the signal ratio)
# Outline: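 Beta-lactamase reporter cells (p53RE-bla) treated with compounds for 16 h at 37 C; FRET substrate, 2 h, room temperature; fluorescence intensity.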
# [11] = molecular target: 5-hydroxytryptamine receptor 2A (Homo sapiens) (UniProt P28223); assay: 5-hydroxytryptamine receptor 2A (HTR2A) small molecule antagonists, cell-based qHTS assay (AID 1963586); further: nearly all actives have a fitted effect of over 45% in size; further: potency means the concentration at half of the fitted maximal effect
# Outline: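 CHO cells stably expressing human HTR2A were plated for 18 h at 37 C, then loaded with calcium dye for 1 h. Compounds were preincubated 5 min at room temperature before DOI (4 nM solution) was added. Kinetic fluorescence was read for 3 min.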
# [12] = molecular target: 5-hydroxytryptamine receptor 2A (Homo sapiens) (UniProt P28223); assay: 5-hydroxytryptamine receptor 2A (HTR2A) small molecule agonists, cell-based qHTS assay (AID 1963587); further: nearly all actives have a fitted effect of over 30% in size
# Outline: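 CHO cells stably expressing human HTR2A, plated 18 h, loaded with calcium dye 1 h at 37 C. Agonist mode: compounds added and intracellular calcium fluorescence recorded kinetically for 2 min at 1 sec intervals.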
# [13] = molecular target: Muscarinic acetylcholine receptor M1 (Homo sapiens) (UniProt P11229); assay: Cholinergic receptor muscarinic 1 (CHRM1) small molecule antagonists, cell-based qHTS assay (AID 1963588); further: nearly all actives have a fitted effect of over 40% in size
# Outline: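 Compounds were tested at 15 concentrations in three independent runs. Dye-loaded CHRM1-CHO cells were exposed 5 min at room temperature before stimulation by acetylcholine added at 50nM. Intracellular calcium was read kinetically on FDSS for 3 min.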
# [14] = molecular target: Muscarinic acetylcholine receptor M1 (Homo sapiens) (UniProt P11229); assay: Cholinergic receptor muscarinic 1 (CHRM1) small molecule agonists, cell-based qHTS assay (AID 1963589); further: nearly all actives have a fitted effect of over 35% in size
# Outline: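 qHTS, 15-point titration, 3 independent runs: compounds pin-transferred onto dye-loaded CHRM1-CHO cells (human M1), calcium fluorescence followed every second to detect agonism.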
# [15] = cAMP Responsive Elements (CRE) small molecule agonists, cell-based qHTS assay (AID 1963590)
# Outline: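 Quantitative HTS for CRE agonists: HEK 293T CRE-bla cells, overnight plating, 3 h compound incubation at 37 C/5% CO2, then 2 h room-temperature LiveBLAzer B/G FRET substrate loading.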
# [16] = cAMP Responsive Elements (CRE) small molecule antagonists, cell-based qHTS assay (AID 1963591; active means well fitted inhibition curve with a large enough effect in the signal ratio in the repeat runs, not every such curve was filed as active; the % refers to the signal ratio)
# Outline: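 Fluorescence intensity from cleaved LiveBLAzer B/G substrate (2 h, room temperature) quantified CRE-bla activity in HEK 293T cells exposed 3 h to compound with 0.25 uM final NKH477.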
# [17] = molecular target: Beta-2 adrenergic receptor (Homo sapiens) (UniProt P07550); assay: Adrenergic beta2 receptor (ADRB2) small molecule antagonists, cell-based qHTS assay (AID 1963592); further: series mostly up to about 92 µM; nearly all actives have a fitted effect of over 50% in size
# Outline: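 Assay format: CHO-ADRB2 cells, 18-20hr seeding at 37C/5% CO2, then compound plus 1nM isoproterenol agonist mix for 0.5hr RT. Homogeneous time-resolved fluorescence cAMP detection after 1hr, expressed as 665/615 nm ratio.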
# [18] = molecular target: Beta-2 adrenergic receptor (Homo sapiens) (UniProt P07550); assay: Adrenergic beta2 receptor (ADRB2) small molecule agonists, cell-based qHTS assay (AID 1963593);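 further: CHO cells stably overexpressing human ADRB2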
# Outline: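 CHO cells stably over-expressing ADRB2 were plated overnight at 37C, then dosed with compounds plus a stimulation mix containing 100uM IBMX and 25uM Ro-20-1724 for 0.5hr at room temperature. cAMP was measured by HTRF competition, 1hr.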
# [19] = molecular target: D(2) dopamine receptor (Homo sapiens) (UniProt P14416); assay: Dopamine D2 receptor (DRD2) small molecule agonists, cell-based qHTS assay (AID 1963594); further: nearly all actives have a fitted effect of over 35% in size
# Outline: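 HEK293 cells stably expressing human DRD2, pre-treated with PDE inhibitor Ro20-1724 (0.1 mM final) and compound 10 min at room temperature, then stimulated with NKH477 (200nM […]) for 30 min. cAMP read by HTRF (665/620 nm).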
# [20] = molecular target: D(2) dopamine receptor (Homo sapiens) (UniProt P14416); assay: Dopamine D2 receptor (DRD2) small molecule antagonists, cell-based qHTS assay (AID 1963595; active means well fitted inhibition curve with a large enough effect in the signal ratio in the repeat runs, with a control signal flat; the % refers to the signal ratio)
# Outline: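 Cells were plated and grown for 24 h at 37 °C. Ro20-1724 (0.1 mM final) went in first, then compound for 10 min. NKH477 (200 nM) with quinpirole (12 nM) followed for 30 min at RT, then HTRF detection reagents for 1 h.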
# Chain of Muscarinic acetylcholine receptor M1 (Homo sapiens) (P11229 whole entry, looked up): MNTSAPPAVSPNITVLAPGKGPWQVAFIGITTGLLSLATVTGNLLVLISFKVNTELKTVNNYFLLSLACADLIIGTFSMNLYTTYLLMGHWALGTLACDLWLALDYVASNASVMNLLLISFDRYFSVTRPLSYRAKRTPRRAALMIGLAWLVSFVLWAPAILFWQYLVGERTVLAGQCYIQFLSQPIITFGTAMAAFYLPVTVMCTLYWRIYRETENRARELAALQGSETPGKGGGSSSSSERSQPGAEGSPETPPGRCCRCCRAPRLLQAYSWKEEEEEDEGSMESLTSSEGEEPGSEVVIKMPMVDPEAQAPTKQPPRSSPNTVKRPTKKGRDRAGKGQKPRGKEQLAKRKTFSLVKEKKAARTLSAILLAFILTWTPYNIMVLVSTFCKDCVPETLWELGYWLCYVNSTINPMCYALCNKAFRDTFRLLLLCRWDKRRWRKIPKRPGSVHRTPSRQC
# Chain of Beta-2 adrenergic receptor (Homo sapiens) (P07550 whole entry, looked up): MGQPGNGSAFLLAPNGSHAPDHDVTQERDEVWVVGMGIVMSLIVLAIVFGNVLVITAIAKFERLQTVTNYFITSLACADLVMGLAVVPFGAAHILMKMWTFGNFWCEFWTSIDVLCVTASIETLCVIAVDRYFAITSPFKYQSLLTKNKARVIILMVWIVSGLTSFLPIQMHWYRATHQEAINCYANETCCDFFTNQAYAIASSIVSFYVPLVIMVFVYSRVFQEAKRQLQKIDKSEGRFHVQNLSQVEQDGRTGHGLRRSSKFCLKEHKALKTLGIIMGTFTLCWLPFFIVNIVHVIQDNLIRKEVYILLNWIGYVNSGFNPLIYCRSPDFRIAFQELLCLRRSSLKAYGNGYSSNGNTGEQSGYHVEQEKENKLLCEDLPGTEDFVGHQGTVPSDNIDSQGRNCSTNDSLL
# Chain of Gonadotropin-releasing hormone receptor (Homo sapiens) (P30968 whole entry, looked up): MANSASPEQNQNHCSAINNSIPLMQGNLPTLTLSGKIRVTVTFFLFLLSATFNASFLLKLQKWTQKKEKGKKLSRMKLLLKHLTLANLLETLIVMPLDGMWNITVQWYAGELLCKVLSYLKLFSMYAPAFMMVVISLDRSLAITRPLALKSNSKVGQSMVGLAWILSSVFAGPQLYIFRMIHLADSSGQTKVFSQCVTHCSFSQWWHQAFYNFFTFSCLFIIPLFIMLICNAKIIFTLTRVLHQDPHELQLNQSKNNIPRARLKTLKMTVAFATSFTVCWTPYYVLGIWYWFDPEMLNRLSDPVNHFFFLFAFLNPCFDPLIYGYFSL
# Chain of D(2) dopamine receptor (Homo sapiens) (P14416 whole entry, looked up): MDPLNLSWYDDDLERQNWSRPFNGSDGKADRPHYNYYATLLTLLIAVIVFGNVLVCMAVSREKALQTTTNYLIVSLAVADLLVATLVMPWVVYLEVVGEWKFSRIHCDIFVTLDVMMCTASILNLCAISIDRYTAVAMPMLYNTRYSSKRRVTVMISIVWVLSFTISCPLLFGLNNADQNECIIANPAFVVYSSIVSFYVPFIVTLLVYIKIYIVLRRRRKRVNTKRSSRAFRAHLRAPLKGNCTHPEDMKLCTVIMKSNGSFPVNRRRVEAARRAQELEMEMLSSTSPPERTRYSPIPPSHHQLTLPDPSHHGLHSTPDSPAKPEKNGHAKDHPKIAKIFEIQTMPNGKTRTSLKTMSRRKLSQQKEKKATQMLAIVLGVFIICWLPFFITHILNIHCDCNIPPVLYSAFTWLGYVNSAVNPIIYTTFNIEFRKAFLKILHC
# Chain of KiSS-1 receptor (Homo sapiens) (Q969F8 whole entry, looked up): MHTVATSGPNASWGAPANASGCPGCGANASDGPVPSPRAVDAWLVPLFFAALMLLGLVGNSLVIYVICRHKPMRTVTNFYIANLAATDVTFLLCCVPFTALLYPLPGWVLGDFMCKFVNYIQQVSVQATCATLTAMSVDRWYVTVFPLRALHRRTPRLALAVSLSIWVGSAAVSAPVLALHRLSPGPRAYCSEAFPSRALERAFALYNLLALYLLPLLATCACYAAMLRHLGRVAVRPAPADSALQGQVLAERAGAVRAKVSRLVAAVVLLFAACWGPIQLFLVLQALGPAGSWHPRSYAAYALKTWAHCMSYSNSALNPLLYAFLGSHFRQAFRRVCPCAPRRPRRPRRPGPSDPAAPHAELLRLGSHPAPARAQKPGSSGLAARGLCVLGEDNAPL
# Chain of 5-hydroxytryptamine receptor 2A (Homo sapiens) (P28223 whole entry, looked up): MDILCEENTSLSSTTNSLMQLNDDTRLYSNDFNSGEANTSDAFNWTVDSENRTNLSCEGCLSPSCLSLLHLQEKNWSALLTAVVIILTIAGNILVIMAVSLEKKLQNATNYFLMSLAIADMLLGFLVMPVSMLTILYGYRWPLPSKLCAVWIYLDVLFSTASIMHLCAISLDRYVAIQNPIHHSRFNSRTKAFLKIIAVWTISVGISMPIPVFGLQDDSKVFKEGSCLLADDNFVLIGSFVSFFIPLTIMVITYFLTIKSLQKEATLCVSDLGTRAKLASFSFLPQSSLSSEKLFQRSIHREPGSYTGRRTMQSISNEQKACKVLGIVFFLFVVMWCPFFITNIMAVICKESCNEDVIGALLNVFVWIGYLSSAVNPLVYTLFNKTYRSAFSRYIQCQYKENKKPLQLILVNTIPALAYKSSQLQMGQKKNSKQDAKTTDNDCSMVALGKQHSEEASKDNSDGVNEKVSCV
Compound,Potency [1],Potency [2],Potency [3],Potency [4],Potency [5],Potency [6],Potency [7],Potency [8],Potency [9],Potency [10],Potency [11],Potency [12],Potency [13],Potency [14],Potency [15],Potency [16],Potency [17],Potency [18],Potency [19],Potency [20]
O=C1CC2CC1C1CCCC21 (stereo not given),inactive,inactive,inactive,inactive,inactive,inactive,inactive,inactive,inactive,inactive,inactive,inactive,inactive,inactive,inactive,inactive,inactive,inactive,inactive,inactive
O=C1CCCCCCCCCCCCCCCO1,inactive,inactive,inactive,inactive,inactive,inactive,inactive,inactive,–,inactive,inactive,inactive,inactive,inactive,inactive,inactive,inactive,–,inactive,–
O=C(O)[C@H](O)[C@@H](O)[C@H](O[C@@H]1O[C@H](CO)[C@H](O)[C@H](O)[C@H]1O)[C@H](O)CO,inactive,inactive,inactive,inactive,inactive,inactive,inactive,inactive,inactive,inactive,inactive,inactive,inactive,inactive,inactive,inactive,–,inactive,inactive,inactive
CNCCO,inactive,inactive,inactive,inactive,inactive,inactive,inactive,inactive,inactive,inactive,–,inactive,inactive,inactive,inactive,inactive,inactive,inactive,inactive,inactive
c1ccc(SCCSc2ccccc2)cc1,12.1 µM (active),inactive,inactive,inactive,inactive,inactive,inactive,inactive,inactive,inactive,inactive,inactive,inactive,inactive,inactive,inactive,–,–,–,inactive
CN(C1CCCCC1)S(=O)(=O)c1ccccc1N,inactive,inactive,inactive,inactive,inactive,inactive,inactive,inactive,inactive,inactive,37.5 µM (active),inactive,inactive,inactive,inactive,inactive,inactive,inactive,inactive,inactive
O=C1c2c(O)ccc(Nc3ccc(CCO)cc3)c2C(=O)c2c([N+](=O)[O-])ccc(O)c21,30.6 µM (active),inactive,inactive,inactive,inactive,inactive,inactive,inactive,inactive,inactive,inactive,inactive,–,inactive,–,–,–,–,–,–
CCOCCOCCOCC,inactive,inactive,inactive,inactive,inactive,inactive,inactive,inactive,–,inactive,inactive,inactive,inactive,inactive,inactive,inactive,inactive,inactive,inactive,–
CC(=O)N(c1onc(C)c1C)S(=O)(=O)c1ccc(N)cc1,inactive,inactive,inactive,inactive,inactive,inactive,inactive,inactive,inactive,inactive,inactive,inactive,inactive,inactive,inactive,–,inactive,inactive,inactive,inactive
N#CCN(CC#N)CCN(CC#N)CC#N,inactive,inactive,inactive,inactive,inactive,inactive,inactive,inactive,inactive,–,inactive,inactive,–,inactive,inactive,inactive,inactive,inactive,inactive,inactive
Clc1cc(Cl)c(Cl)c(Cl)c1Cl,inactive,inactive,inactive,inactive,inactive,inactive,inactive,inactive,inactive,inactive,inactive,inactive,inactive,inactive,inactive,–,inactive,inactive,inactive,inactive
O=C1CCC(=O)N1,inactive,inactive,inactive,inactive,inactive,inactive,inactive,inactive,inactive,inactive,inactive,inactive,inactive,inactive,inactive,inactive,inactive,inactive,inactive,inactive
CCC(=O)CC,inactive,inactive,inactive,inactive,inactive,inactive,inactive,inactive,–,inactive,inactive,inactive,inactive,inactive,inactive,inactive,inactive,inactive,inactive,inactive
O=[N+]([O-])c1ccc2c(c1)Cc1ccccc1-2,inactive,inactive,inactive,inactive,inactive,inactive,inactive,inactive,inactive,inactive,inactive,inactive,inactive,inactive,inactive,inactive,inactive,inactive,–,inactive
CCN(CC)C(=O)C1CN2CCc3cc(OC)c(OC)cc3C2CC1OC(C)=O (stereo not given),inactive,inactive,inactive,inactive,inactive,inactive,inactive,inactive,inactive,inactive,inactive,inactive,inactive,inactive,inactive,inactive,inactive,inactive,inactive,–
Nc1cc(S(=O)(=O)O)ccc1S(=O)(=O)O,inactive,inactive,inactive,inactive,inactive,inactive,inactive,inactive,inactive,inactive,inactive,inactive,inactive,inactive,inactive,inactive,inactive,–,inactive,inactive
